From PubChem BioAssay (Tox21)
The source made the active and inactive calls. Calls come from the whole dose curve; as a rule, active = well fitted curve in the direction sought with a large enough effect in the repeat runs; inconclusive = weak or mixed curves; inactive = flat fitted curve, though single readings scatter.

Assay: qHTS assay to test for compound auto fluorescence at 460 nm (blue) in HEK293 cell free culture (AID 720681)
Settings: cell-free medium, autofluorescence 405/460 nm (blue); series mostly up to 91.3 µM
Summary of the method: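 Compounds were added to cell-free DMEM with 10% FBS and fluorescence read directly. The blue channel used 405 nm excitation and 460 nm emission, with triamterene as the reference fluorophore.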
In the case of `Cc1ccc(C)c(OCCCC(C)(C)C(=O)O)c1`, the outcome was “inactive”.
With `Nc1ccn([C@H]2CC[C@@H](CO)O2)c(=O)n1` the outcome was “inactive”.
In the case of `Oc1ccc(/C=C/c2cc(O)cc(O)c2)cc1`, the outcome was “inactive”.
With `Cc1ccc(S(=O)(=O)NC(=O)NN2CCCCCC2)cc1` the outcome was “inactive”.
For `NC(=O)NC1NC(=O)NC1=O` (stereo not drawn), the outcome was “inactive”.
With `CCCCCCCCCCCCCCCC(=O)O` the outcome was “inactive”.
With `CC(C)[C@@H]1CC[C@@H](C)C[C@H]1O` the outcome was “inactive”.
In the case of `O=C(C1CCCCC1)N1CC(=O)N2CCc3ccccc3C2C1` (stereo not drawn), the outcome was “inactive”.
With `C1N2CN3CN1CN(C2)C3` the outcome was “inactive”.
With `COc1c2occc2cc2ccc(=O)oc12` the outcome was “inactive”.
With `O=C(c1ccccc1)c1ccccc1` the outcome was “inactive”.
In the case of `NC(N)=O`, the outcome was “inactive”.
With `Cn1c(=O)c2[nH]cnc2n(C)c1=O` the outcome was “inactive”.
For `COc1ccc2[nH]cc(CCNC(C)=O)c2c1`, the outcome was “inactive”.
For `OCCc1ccccc1`, the outcome was “inactive”.
In the case of `CCCC(O)C(CC)CO` (stereo not drawn), the outcome was “inactive”.
In the case of `CCCN(CCC)S(=O)(=O)c1ccc(C(=O)O)cc1`, the outcome was “inactive”.
For `Nc1ccc(S(=O)(=O)Nc2nccs2)cc1`, the outcome was “inactive”.
For `O=C(O)C(=O)O`, the outcome was “inactive”.
For `O=C(O)CCCCCCCC(=O)O`, the outcome was “inactive”.
For `N=C(N)c1ccc(OCCCCCOc2ccc(C(=N)N)cc2)cc1`, the outcome was “inactive”.
With `O=NO` the outcome was “inactive”.
With `NC(N)=NC(=O)c1nc(Cl)c(N)nc1N` the outcome was “inactive”.
For `Cc1cc(=O)[nH]c(=S)[nH]1`, the outcome was “inactive”.
For `O=C(O)c1[nH]n(-c2ccc(S(=O)(=O)O)cc2)c(=O)c1N=Nc1ccc(S(=O)(=O)O)cc1`, the outcome was “inactive”.
For `NS(=O)(=O)c1cc(C(=O)O)c(NCc2ccco2)cc1Cl`, the outcome was “inactive”.
With `Cc1noc(NS(=O)(=O)c2ccc(N)cc2)c1C` the outcome was “inactive”.
With `CCCCOC(=O)CC(CC(=O)OCCCC)(OC(C)=O)C(=O)OCCCC` the outcome was “inactive”.
For `CC(O)CO` (stereo not drawn), the outcome was “inactive”.
With `O=C(O)c1cc(N=Nc2ccc(S(=O)(=O)Nc3ccccn3)cc2)ccc1O` the outcome was “inactive”.
With `CCCCC1C(=O)N(c2ccccc2)N(c2ccccc2)C1=O` the outcome was “inactive”.
In the case of `CCCCC(CC)COC(=O)/C=C/c1ccc(OC)cc1` (stereo not drawn), the outcome was “inactive”.
For `NC(=O)c1ccccc1O`, the outcome was “inactive”.
In the case of `O=C(O)CS`, the outcome was “inactive”.
With `O=S(=O)(O)NC1CCCCC1` the outcome was “inactive”.
For `Cc1cn([C@H]2C[C@H](N=[N+]=[N-])[C@@H](CO)O2)c(=O)[nH]c1=O`, the outcome was “inactive”.

Assay: qHTS assay to test for compound auto fluorescence at 535 nm (green) in HEK293 cell free culture (AID 720682)
Settings: cell-free medium, green autofluorescence 485/535 nm; series mostly up to 91.3 µM
Summary of the method: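 Steps: dispense DMEM/10% FBS into empty wells; pin in compound or DMSO; measure fluorescence at 485/535 nm. Values are fluorescein equivalents.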
In the case of `Cc1ccc(C)c(OCCCC(C)(C)C(=O)O)c1`, the outcome was “inactive”.
For `Nc1ccn([C@H]2CC[C@@H](CO)O2)c(=O)n1`, the outcome was “inactive”.
In the case of `Oc1ccc(/C=C/c2cc(O)cc(O)c2)cc1`, the outcome was “inactive”.
With `Cc1ccc(S(=O)(=O)NC(=O)NN2CCCCCC2)cc1` the outcome was “inactive”.
In the case of `NC(=O)NC1NC(=O)NC1=O` (stereo not drawn), the outcome was “inactive”.
In the case of `CCCCCCCCCCCCCCCC(=O)O`, the outcome was “inactive”.
In the case of `CC(C)[C@@H]1CC[C@@H](C)C[C@H]1O`, the outcome was “inactive”.
For `O=C(C1CCCCC1)N1CC(=O)N2CCc3ccccc3C2C1` (stereo not drawn), the outcome was “inactive”.
In the case of `C1N2CN3CN1CN(C2)C3`, the outcome was “inactive”.
For `COc1c2occc2cc2ccc(=O)oc12`, the outcome was “inactive”.
With `O=C(c1ccccc1)c1ccccc1` the outcome was “inactive”.
For `NC(N)=O`, the outcome was “inactive”.
In the case of `Cn1c(=O)c2[nH]cnc2n(C)c1=O`, the outcome was “inactive”.
For `COc1ccc2[nH]cc(CCNC(C)=O)c2c1`, the outcome was “inactive”.
In the case of `OCCc1ccccc1`, the outcome was “inactive”.
In the case of `CCCC(O)C(CC)CO` (stereo not drawn), the outcome was “inactive”.
In the case of `CCCN(CCC)S(=O)(=O)c1ccc(C(=O)O)cc1`, the outcome was “inactive”.
With `Nc1ccc(S(=O)(=O)Nc2nccs2)cc1` the outcome was “inactive”.
For `O=C(O)C(=O)O`, the outcome was “inactive”.
In the case of `O=C(O)CCCCCCCC(=O)O`, the outcome was “inactive”.
For `N=C(N)c1ccc(OCCCCCOc2ccc(C(=N)N)cc2)cc1`, the outcome was “inactive”.
For `O=NO`, the outcome was “inactive”.
For `NC(N)=NC(=O)c1nc(Cl)c(N)nc1N`, the outcome was “inactive”.
For `Cc1cc(=O)[nH]c(=S)[nH]1`, the outcome was “inactive”.
For `O=C(O)c1[nH]n(-c2ccc(S(=O)(=O)O)cc2)c(=O)c1N=Nc1ccc(S(=O)(=O)O)cc1`, the outcome was “inactive”.
For `NS(=O)(=O)c1cc(C(=O)O)c(NCc2ccco2)cc1Cl`, the outcome was “inactive”.
With `Cc1noc(NS(=O)(=O)c2ccc(N)cc2)c1C` the outcome was “inactive”.
With `CCCCOC(=O)CC(CC(=O)OCCCC)(OC(C)=O)C(=O)OCCCC` the outcome was “inactive”.
For `CC(O)CO` (stereo not drawn), the outcome was “inactive”.
For `O=C(O)c1cc(N=Nc2ccc(S(=O)(=O)Nc3ccccn3)cc2)ccc1O`, the outcome was “inactive”.
For `CCCCC1C(=O)N(c2ccccc2)N(c2ccccc2)C1=O`, the outcome was “inactive”.
For `CCCCC(CC)COC(=O)/C=C/c1ccc(OC)cc1` (stereo not drawn), the outcome was “inactive”.
In the case of `NC(=O)c1ccccc1O`, the outcome was “inactive”.
For `O=C(O)CS`, the outcome was “inactive”.
For `O=S(=O)(O)NC1CCCCC1`, the outcome was “inactive”.
In the case of `Cc1cn([C@H]2C[C@H](N=[N+]=[N-])[C@@H](CO)O2)c(=O)[nH]c1=O`, the outcome was “inactive”.

Assay: qHTS assay to test for compound auto fluorescence at 590 nm (red) in HepG2 cell free culture (AID 720684)
Settings: cell-free medium autofluorescence, red 540/590 nm; series mostly up to 91.3 µM
Summary of the method: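 Rose Bengal sodium served as the reference for red signal. Test compounds were dispensed into serum-containing MEM (10% FBS) without cells, and plates were read at 540/590 nm.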
For `Cc1ccc(C)c(OCCCC(C)(C)C(=O)O)c1`, the outcome was “inactive”.
With `Nc1ccn([C@H]2CC[C@@H](CO)O2)c(=O)n1` the outcome was “inactive”.
With `Oc1ccc(/C=C/c2cc(O)cc(O)c2)cc1` the outcome was “inactive”.
In the case of `Cc1ccc(S(=O)(=O)NC(=O)NN2CCCCCC2)cc1`, the outcome was “inactive”.
With `NC(=O)NC1NC(=O)NC1=O` (stereo not drawn) the outcome was “inactive”.
In the case of `CCCCCCCCCCCCCCCC(=O)O`, the outcome was “inactive”.
In the case of `CC(C)[C@@H]1CC[C@@H](C)C[C@H]1O`, the outcome was “inactive”.
In the case of `O=C(C1CCCCC1)N1CC(=O)N2CCc3ccccc3C2C1` (stereo not drawn), the outcome was “inactive”.
With `C1N2CN3CN1CN(C2)C3` the outcome was “inactive”.
For `COc1c2occc2cc2ccc(=O)oc12`, the outcome was “inactive”.
With `O=C(c1ccccc1)c1ccccc1` the outcome was “inactive”.
With `NC(N)=O` the outcome was “inactive”.
For `Cn1c(=O)c2[nH]cnc2n(C)c1=O`, the outcome was “inactive”.
In the case of `COc1ccc2[nH]cc(CCNC(C)=O)c2c1`, the outcome was “inactive”.
For `OCCc1ccccc1`, the outcome was “inactive”.
With `CCCC(O)C(CC)CO` (stereo not drawn) the outcome was “inactive”.
In the case of `CCCN(CCC)S(=O)(=O)c1ccc(C(=O)O)cc1`, the outcome was “inactive”.
With `Nc1ccc(S(=O)(=O)Nc2nccs2)cc1` the outcome was “inactive”.
In the case of `O=C(O)C(=O)O`, the outcome was “inactive”.
With `O=C(O)CCCCCCCC(=O)O` the outcome was “inactive”.
For `N=C(N)c1ccc(OCCCCCOc2ccc(C(=N)N)cc2)cc1`, the outcome was “inactive”.
In the case of `O=NO`, the outcome was “inactive”.
In the case of `NC(N)=NC(=O)c1nc(Cl)c(N)nc1N`, the outcome was “inactive”.
In the case of `Cc1cc(=O)[nH]c(=S)[nH]1`, the outcome was “inactive”.
With `O=C(O)c1[nH]n(-c2ccc(S(=O)(=O)O)cc2)c(=O)c1N=Nc1ccc(S(=O)(=O)O)cc1` the outcome was “inactive”.
With `NS(=O)(=O)c1cc(C(=O)O)c(NCc2ccco2)cc1Cl` the outcome was “inactive”.
With `Cc1noc(NS(=O)(=O)c2ccc(N)cc2)c1C` the outcome was “inactive”.
In the case of `CCCCOC(=O)CC(CC(=O)OCCCC)(OC(C)=O)C(=O)OCCCC`, the outcome was “inactive”.
For `CC(O)CO` (stereo not drawn), the outcome was “inactive”.
In the case of `O=C(O)c1cc(N=Nc2ccc(S(=O)(=O)Nc3ccccn3)cc2)ccc1O`, the outcome was “inactive”.
For `CCCCC1C(=O)N(c2ccccc2)N(c2ccccc2)C1=O`, the outcome was “inactive”.
With `CCCCC(CC)COC(=O)/C=C/c1ccc(OC)cc1` (stereo not drawn) the outcome was “inactive”.
With `NC(=O)c1ccccc1O` the outcome was “inactive”.
In the case of `O=C(O)CS`, the outcome was “inactive”.
With `O=S(=O)(O)NC1CCCCC1` the outcome was “inactive”.
With `Cc1cn([C@H]2C[C@H](N=[N+]=[N-])[C@@H](CO)O2)c(=O)[nH]c1=O` the outcome was “inactive”.
